Compound activity deposited in PubChem BioAssay by several laboratories.
RecA intein inh – Mtb RecA intein splicing inhibition; P9WHJ3; cell-free RecA intein splicing, fluorescence; inhibition, % (concentration not given with the values); 290,000 tested, 0.75% active; in the data active means inhibition above about 30%
Target sequence (P9WHJ3 whole entry, looked up): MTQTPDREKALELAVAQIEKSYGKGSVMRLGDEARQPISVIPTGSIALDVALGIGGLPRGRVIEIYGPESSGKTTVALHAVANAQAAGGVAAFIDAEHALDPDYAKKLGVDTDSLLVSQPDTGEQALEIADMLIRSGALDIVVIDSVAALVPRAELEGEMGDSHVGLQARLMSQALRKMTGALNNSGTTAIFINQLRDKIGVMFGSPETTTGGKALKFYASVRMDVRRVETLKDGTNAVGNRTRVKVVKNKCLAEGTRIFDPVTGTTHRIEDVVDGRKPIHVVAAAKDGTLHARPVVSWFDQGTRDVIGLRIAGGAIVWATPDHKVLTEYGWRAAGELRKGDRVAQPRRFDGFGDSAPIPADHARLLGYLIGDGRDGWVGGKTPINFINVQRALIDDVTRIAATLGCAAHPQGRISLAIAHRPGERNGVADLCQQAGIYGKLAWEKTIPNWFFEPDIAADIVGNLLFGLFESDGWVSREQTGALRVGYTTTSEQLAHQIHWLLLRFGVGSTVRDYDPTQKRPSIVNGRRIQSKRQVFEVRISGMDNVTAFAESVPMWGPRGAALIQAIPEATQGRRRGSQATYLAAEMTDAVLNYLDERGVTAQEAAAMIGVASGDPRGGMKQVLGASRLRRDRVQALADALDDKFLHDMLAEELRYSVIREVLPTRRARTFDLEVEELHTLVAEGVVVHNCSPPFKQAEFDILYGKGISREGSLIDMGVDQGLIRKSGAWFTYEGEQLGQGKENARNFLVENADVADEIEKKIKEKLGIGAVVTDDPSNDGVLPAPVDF
Mtb bLac sens – beta-lactam sensitization of Mtb H37Rv | inhibition, % at 25 µM | M. tuberculosis H37Rv growth with meropenem, percent inhibition | AID 434955 | 330,000 tested, 0.27% active; call rule not given here;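 further: growth measured after seven days incubation then overnight dye step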
Rv3671c inh – inhibitors of M. tuberculosis serine protease Rv3671c; 320,000 tested, 0.048% active; inhibition, % at 5.96 µM; in the data active means inhibition above about 38%;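 further: extracellular domain of Rv3671c used as enzyme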
UGM FP inh – blocks M. tuberculosis UGM enzyme; P9WIQ1; purified UGM, fluorescence polarization probe displacement; 320,000 tested, 0.06% active; AID 504406; inhibition, % at 10 µM; in the data active means inhibition above about 10%, passing the limit was not always enough
FBA Mtb inh – inhibitors of M. tuberculosis fructose-bisphosphate aldolase; inhibition, % at 1 µM; 360,000 tested, 2.3% active; purified M. tuberculosis FBA, fluorescence read-out; P9WQA3
GDH-TPI counter-1 – counter-screen for M. tuberculosis FBA inhibitors: GDH-TPI coupled enzymes; GDH-TPI coupled enzyme counterscreen, NADH absorbance; inhibition, % at 4.8 µM; 360,000 tested, 1.2% active; AID 588335; in the data active means inhibition above about 30%
Mtb FBA confirm – confirmation of M. tuberculosis fructose-bisphosphate aldolase inhibitors. shares compounds with FBA Mtb inh. purified M. tuberculosis FBA, fluorescence read-out. inhibition, % at 1 µM. 5,600 tested, 78% active. AID 651616
GDH-TPI counter-2 – inhibits GDH-TPI coupling enzymes, flagging Mtb FBA hits; 5,600 tested, 81% active; shares compounds with FBA Mtb inh; GDH-TPI coupled enzyme counterscreen, fluorescence; inhibition, % at 1 µM; in the data active means inhibition above about 10%
Of the large screens only hits and unclear results are named; the others gave an inactive call (follow-up assays come after a bar, where shown). An excerpt weighted towards active compounds, which were near 4% of everything screened. Unless noted, no stated cut-off is given here; in the data, active means inhibition above about 27%; inactive means the rest.

COc1ccc(/C=C(\NC(=O)c2ccco2)C(=O)NCCc2nc3ccccc3[nH]2)cc1	none
CC1CCN(CCCNC(=O)C2CC(=O)N(CCc3ccccc3)C2)CC1 (stereo not given)	none
C/C(=N\N=C(N)N)c1cc(Cl)ccc1Cl	none
O=C(COc1ccc2c3c(c(=O)oc2c1)CCCC3)N[C@@H](Cc1ccccc1)C(=O)O	FBA Mtb inh 59 | Mtb FBA confirm inactive | GDH-TPI counter-2 inactive
CSc1ccc(S(=O)(=O)N(CC(=O)NCc2ccccn2)c2ccc(C)cc2)cc1	FBA Mtb inh 77 | Mtb FBA confirm 181 | GDH-TPI counter-2 141
Cc1sc(N)nc1-c1ccccc1	none
Cc1cc(S(=O)(=O)NCc2ccc3c(c2)OCO3)ccc1F	FBA Mtb inh 87 | Mtb FBA confirm 74 | GDH-TPI counter-2 96
Cc1ccc(-n2nc3c(=O)n(C(C)C(=O)NCc4ccc(Cl)cc4)nc(C)c3c2C)cc1 (stereo not given)	none
COc1cc2c(c3ccccc13)CCCC2=O	FBA Mtb inh 110 (no result: RecA intein inh, Mtb bLac sens, Rv3671c inh, UGM FP inh) | Mtb FBA confirm 116 | GDH-TPI counter-2 91
Cc1c(NS(=O)(=O)c2cccs2)cccc1-c1nc2cccnc2s1	none
CCOC(=O)CC(=O)CSc1nc2c(cc1C#N)CCC2	FBA Mtb inh 31.3 | Mtb FBA confirm 80.1 | GDH-TPI counter-2 64.9
C[C@@H](NC(=O)c1[nH]cnc1C(=O)Nc1ccon1)c1ccccc1	none (no result: RecA intein inh)
CCCCCC(=O)N1CC2(CC(c3cccc(NC(=O)CC)c3)=NO2)C[C@H]1C(N)=O (stereo not given in full)	none
COc1ccc2nc(N3CCN(C(=O)C4COc5ccccc5O4)CC3)sc2c1 (stereo not given)	none
CCN(CC)c1ccc(-c2sc(Nc3ccccc3)n[n+]2-c2ccc(F)cc2)cc1	none
O=C(CCC1CCCCC1)NCCS(=O)(=O)N1CCN(c2ccc(F)cc2)CC1	none
CCc1nnc(NC(=O)c2sc3nc4c(cc3c2N)CCCCCC4)s1	FBA Mtb inh 61 | Mtb FBA confirm inactive | GDH-TPI counter-2 inactive
CC(O)Cn1nc([N+](=O)[O-])nc1N (stereo not given)	FBA Mtb inh 31 | Mtb FBA confirm 180 | GDH-TPI counter-2 153
Clc1ccccc1-c1ncc2ccccn12	none
O=C(Cc1ccccc1F)Nc1cc(Cl)ccc1N1CCCC1	none
COc1cccc(NC(=O)c2ccc3c(c2)N(C)CCS3)c1	none
COc1ccc(C(=O)NNC2=NS(=O)(=O)c3ccccc32)cc1OC	none
Nc1nc(Nc2ccc(Cl)cc2)nc(NCCO)c1[N+](=O)[O-]	none
Cc1ccc(C(=O)Nc2ncc([N+](=O)[O-])s2)cc1	none
COc1ccc(F)cc1-c1cc(C(=O)NC2CCCCC2)[nH]n1	none (no result: RecA intein inh, Mtb bLac sens, Rv3671c inh, UGM FP inh)
CCOC(=O)Cn1c(-c2ccccn2)nc2ccccc21	FBA Mtb inh 35 | Mtb FBA confirm 91 | GDH-TPI counter-2 79
COc1ccc(-c2cn3cc(C)ccc3n2)cc1F	FBA Mtb inh 37.1 (no result: RecA intein inh) | Mtb FBA confirm 77.0 | GDH-TPI counter-2 64.9
COc1ccc2nc(N/C(N)=N/S(C)(=O)=O)nc(C)c2c1	FBA Mtb inh 53 | Mtb FBA confirm active | GDH-TPI counter-2 active
c1ccc2c(c1)oc1c(-c3cccc4nccn34)cccc12	FBA Mtb inh 90 (no result: RecA intein inh, Mtb bLac sens, Rv3671c inh, UGM FP inh) | Mtb FBA confirm 50 | GDH-TPI counter-2 44
Nc1c(-c2ccccc2)nc(Cl)nc1-c1ccccc1	FBA Mtb inh 42.8 | Mtb FBA confirm inactive | GDH-TPI counter-2 inactive
Cc1cc(/C=N/NC(=O)Cn2c3ccccc3c(=O)c3ccccc32)c(C)n1-c1ccc(Cl)cc1	FBA Mtb inh 83 (no result: Mtb bLac sens, Rv3671c inh, UGM FP inh) | Mtb FBA confirm 144 | GDH-TPI counter-2 119
Cc1cc(=O)oc2cc(NC(=O)c3cccc(S(C)(=O)=O)c3)ccc12	FBA Mtb inh 34 | Mtb FBA confirm 79 | GDH-TPI counter-2 62
CCCOc1ccc(-c2nc(C#N)c(N3CCN(C)CC3)o2)cc1	FBA Mtb inh 39.9 | Mtb FBA confirm inactive | GDH-TPI counter-2 inactive
COc1cccc(/C=C/C(=O)OCC(=O)NCCc2ccccc2)c1	FBA Mtb inh 28 | Mtb FBA confirm active | GDH-TPI counter-2 182
Cc1nc(N2CCC(C)CC2)c2c(C)c(C(=O)Nc3ccc(C(F)(F)F)cc3)sc2n1	FBA Mtb inh 33.9 | Mtb FBA confirm inactive | GDH-TPI counter-2 inactive
COc1ccc2[nH]c3c(=O)n4c(nc3c2c1)SCC4	FBA Mtb inh 50 | Mtb FBA confirm inactive | GDH-TPI counter-2 inactive
COc1ccc(/C(C)=N/NC(=O)CNC(=O)/C=C\c2ccccc2OC)c(OC)c1	none
COc1ccc2oc(C(=O)OCC(=O)N(C)c3ccccc3)c(C)c2c1	FBA Mtb inh 35 | Mtb FBA confirm 128 | GDH-TPI counter-2 101
NC(c1csc(Nc2ccc(C(=O)NCCO)cc2)n1)C1CCCCC1 (stereo not given)	none (no result: RecA intein inh, Mtb bLac sens, Rv3671c inh, UGM FP inh)
CN1CCN(NC(=O)c2cc(-c3ccccn3)nc3ccccc23)CC1	none
O=C(NN=Cc1ccc2c(c1)OCO2)C1CC1	none (no result: RecA intein inh, Mtb bLac sens, Rv3671c inh, UGM FP inh)
Cc1ccc(COC(=O)NCc2cccnc2)cc1	none
COC(=O)Cc1c(C)c2ccc(OC3CCCCC3=O)cc2oc1=O (stereo not given)	FBA Mtb inh 103 (no result: Rv3671c inh) | Mtb FBA confirm 140 | GDH-TPI counter-2 144
O=C(COc1ccc(Br)cc1)N(Cc1ccco1)C1CCS(=O)(=O)C1 (stereo not given)	none
CCOc1ccc(-c2nc(C#N)c(N3CCN(C)CC3)o2)cc1	FBA Mtb inh 68.8, GDH-TPI counter-1 33.3 | Mtb FBA confirm active | GDH-TPI counter-2 active
CCOC(=O)N1CCC(NC(=O)c2cc3cc4cc(OC)ccc4nc3o2)CC1	FBA Mtb inh 86.1 | Mtb FBA confirm inactive | GDH-TPI counter-2 inactive
CC(NC(=O)COC(=O)C1CCN(c2ccc(C(F)(F)F)cn2)CC1)c1ccc(Br)cc1 (stereo not given)	none
CSc1nc(N)c2c3c(sc2n1)CN(C)CC3	FBA Mtb inh 39 | Mtb FBA confirm 48 | GDH-TPI counter-2 34
O=C(Nc1ccc(F)cc1)c1ccc2[nH]c(=O)c(=O)[nH]c2c1	none
CN1c2ccccc2-c2nc3ccccc3n2C1c1ccncc1 (stereo not given)	none
Cc1cc(=O)oc2cc(NC(=O)Cc3ccccc3)ccc12	FBA Mtb inh 80 | Mtb FBA confirm active | GDH-TPI counter-2 185
CC(C)c1ccc(NC(=S)N2CCN(C)CC2)cc1	FBA Mtb inh 32.1 (no result: Rv3671c inh) | Mtb FBA confirm inactive | GDH-TPI counter-2 inactive
Cc1ccc(CNS(=O)(=O)c2ccc(-c3cnc(C4CC4)o3)cc2)cc1	FBA Mtb inh 41.0 | Mtb FBA confirm 40.1 | GDH-TPI counter-2 25.2
Nc1ccc[n+](Cc2ccccn2)c1	FBA Mtb inh 61 | Mtb FBA confirm inactive | GDH-TPI counter-2 inactive
